Experimental data taken from ChEMBL document CHEMBL3988442, “University of Dundee, Small-Polar-MMV Screening Library” (2021).
Out of some 48,000 compounds screened, about 13,000 (27%) showed an effect of 50% or more. The list shows a part of the results.

System: Wolbachia pipientis
Experiment: Anti-Wolbachia Cell-Based Screen
Assay type: functional
Design: scale not given: in the data most compounds retested in dose-response had high values
Details: 5 µM

Row | Structure (SMILES) | Percent Effect [%]
1 | COc1cccn(CC(=O)N(C)CCCOc2c(C)cccc2C)c1=O | -81.04
2 | CCN1Cc2nc(OC)c(CNC(=O)C3CCCN(C)C3)cc2C1=O (stereo not drawn) | 93.23
3 | COCc1nn(CC2CC2)c2c1CN(Cc1cccs1)CC2.O=C(O)C(F)(F)F | -6.214
4 | CC(C)NC(=O)NCc1nnc2n1C(C(=O)N(C)C)CC2 (stereo not drawn) | 107
5 | CCc1ccc(CCC(=O)NCc2nnc[nH]2)cc1 | 9.868
6 | CCc1[nH]c2c(CNC(=O)C3CNC(=O)C3)cc(C)cc2c1C (stereo not drawn) | -7.809
7 | CC(C(=O)Nc1ccc(N2CCCCC2)nc1)n1ccnc1 (stereo not drawn) | 105.1
8 | COc1ccc(S(=O)(=O)N2Cc3c(CN(C)C)nn(C)c3C2)cc1.O=C(O)C(F)(F)F | -0.8573
9 | Cc1nc(C)c(CNC(=O)NC2CC(C)(C)OC2(C)C)s1 (stereo not drawn) | -7.711
10 | CC(NCCCC#N)c1ccc(-c2cccnc2)cc1 (stereo not drawn) | -3.574
11 | CCCc1cc(NCCn2cccn2)n2ncnc2n1 | -13
12 | CN(C)CCOc1ccc(CNC(=O)c2cccc(Cl)c2Cl)cc1 | 13.68
13 | CCCN1CCC(c2nc3ccc(NCc4cccnc4)cn3n2)CC1.O=C(O)C(F)(F)F.O=C(O)C(F)(F)F.O=C(O)C(F)(F)F | -17.81
14 | COCCN(Cc1ccccc1Cl)c1nc(CCN)nc2ccccc12 | 116.2
15 | Cc1ccc(Br)c(S(=O)(=O)NCc2cnn(C)c2)c1 | -6.157
16 | CN(C)C(=O)N1Cc2nnn(C)c2C(COCc2cccnc2)C1.O=C(O)C(F)(F)F (stereo not drawn) | -1.037
17 | NC(=O)c1cc(C2CCCN(C(=O)CCc3ccsc3)C2)n[nH]1 (stereo not drawn) | -0.264
18 | O=C(NC1CCN(c2snc3ccccc23)CC1)C1CCC1 | 9.197
19 | Cc1ccnc(NC(=O)CSCc2cccnc2)c1 | -2.126
20 | O=C(CN1CCCS1(=O)=O)Nc1ccc(OC2CCCC2)cc1 | -0.8772
21 | CC(C)CSCCN1CCCN(S(C)(=O)=O)CC1 | 87.23
22 | CN(C(=O)CN1CCCC1c1cnn(C)c1)C(C)(C)C#N (stereo not drawn) | 6.976

Row | Structure (SMILES) | Percent Effect [%]
23 | CC(C)N1CCN(CCn2cnc3c(F)cccc3c2=O)CC1 | -1.52
24 | O=C(NCCN1CCCCCC1)c1coc(COc2ccc(F)cc2)n1 | -5.25
25 | c1ccc(CN2C[C@@H]3CC[C@H](C2)N(Cc2nnc(C4CC4)o2)C3)cc1 | -6.562
26 | CN(Cc1ccccc1)c1ncccc1CNC1CCC1 | -23.22
27 | CO[C@@H]1CN(c2ccccc2)S(=O)(=O)[C@@]12CCN(Cc1cncs1)C2 | 104.5
28 | CC(C)c1nc(C2CCCN2C(=O)c2ccc3nncn3c2)no1 (stereo not drawn) | -6.434
29 | Cc1ccc(CN2CCOC3(CCN(C(=O)N4CCCC4)CC3)C2)cc1.O=C(O)C(F)(F)F | -8.825
30 | CN1CC[C@]2(CN(Cc3nccs3)C[C@H]2c2ccccc2)C1=O.O=C(O)C(F)(F)F | -12.3
31 | CCN(C(=O)C1CC1)C(c1cccnc1)c1ccc2c(c1)CCO2 (stereo not drawn) | -9.628
32 | CCC(CO)n1cnc2scc(C)c2c1=O (stereo not drawn) | 100.6
33 | Cc1nn(C)c(C)c1CNCc1ccc(N2CCOCC2)nc1.Cl | -2.34
34 | Cc1ccc(Sc2ccc(CN3CCC4(CCCNC4=O)C3)o2)cc1 (stereo not drawn) | 5.94
35 | CCCc1nc(C)c(C(=O)NCCN2CCCCC2)s1 | 125.3
36 | O=C(Cc1cnccn1)N1CCC(c2nccn2CC2CC2)CC1 | -28.72
37 | COc1nc(C)c(C(=O)N2CCC(C(O)Cc3ccccc3)CC2)s1 (stereo not drawn) | 114.7
38 | COc1ccc(CN2CCN(C3CCc4ccccc4C3)CC2)cc1O (stereo not drawn) | 105.5
39 | Cc1nc(-c2ccccc2)n(CC(=O)N(C(C)C)C(C)C)n1 | 7.414
40 | Nc1ncc2c(n1)CN(C1CCCC1)C2=O | -0.5678
41 | CCC(C(=O)NCc1ccncc1)N(c1ccccc1)S(C)(=O)=O (stereo not drawn) | -24.56
42 | NCC1Cc2cc(-c3cncc(C(=O)N4CCCCC4)n3)cc(F)c2O1 (stereo not drawn) | -1.954
43 | Cc1ccccc1N1CCCN(C(=O)CCc2cccnc2)CC1 | 13.31
44 | Cc1nccnc1N1CC[C@@H](NC(=O)c2cnccn2)[C@H](O)C1 | -17.03

Row | Structure (SMILES) | Percent Effect [%]
45 | CC(C)N1CCCn2nc(C(=O)NCCc3c[nH]cn3)cc2C1 | -16.95
46 | CCc1nccn1C1CCCN(C(=O)Cc2n[nH]c3ccccc23)C1 (stereo not drawn) | -2.139
47 | COc1ccccc1-c1cc(C(=O)N(C)C)nc2c1cnn2C | 124.6
48 | COc1ccc(NC(C)c2ccc(C#N)cc2)cc1N1CCCC1=O (stereo not drawn) | 11.24
49 | Cc1occc1C(=O)N1CCCN(Cc2nccn2C)CC1 | 92.51
50 | COCCN(CCOC)S(=O)(=O)N(C)Cc1ccncc1 | 7.861
51 | Cc1cc(C)cc(C2(C(=O)NCC3CCN(CC(F)(F)F)C3)CC2)c1 (stereo not drawn) | 144.8
52 | COc1cc(C(C)=O)ccc1SCC(=O)Nc1cccc(C)n1 | 6.413
53 | O=S(=O)(c1ccc(-c2nc3c([nH]2)CCNC3)cc1)N1CCCC1 | -8.56
54 | CN(C)CCOCC1CN(C(=O)c2ccnnc2)Cc2ccnn2C1.O=C(O)C(F)(F)F.O=C(O)C(F)(F)F (stereo not drawn) | 5.316
55 | Cc1n[nH]c(C)c1CNc1nc(-c2ccco2)nc2c1CCNCC2 | 0.9084
56 | CS(=O)(=O)Nc1ccc([C@H]2OCC(=O)N[C@@H]2CO)cc1 | -3.066
57 | CC(C)N(C)C(=O)C1=NOC2(CCN(C(=O)NCc3cccnc3)C2)C1 (stereo not drawn) | -9.701
58 | OC(CN(Cc1ccccc1)Cc1ccon1)c1cccs1 (stereo not drawn) | -5.25
59 | COCC(C)N(C)C(=O)NC1CCN(c2ncccn2)CC1 (stereo not drawn) | 0.8848
60 | O=C1OCCN1CCOc1nc(-c2ccccc2Cl)no1 | -11.04
61 | O=C(O)C1c2nc[nH]c2CCN1Cc1ccccc1-c1ccccc1 (stereo not drawn) | -6.694
62 | Cc1cc(C2CCCN(C(=O)COc3ccccc3F)C2)n[nH]1 (stereo not drawn) | -9.054
63 | COC(=O)CCN(CC1CCCO1)C(=O)Cc1ccc(OC)c(OC)c1 (stereo not drawn) | 2.857
64 | COC(=O)CNC(=O)c1nc(-c2ccccc2OC)c2cnccn12 | 100.8
65 | Cc1ccc(C)n1-c1ccc(C(=O)NCCNc2ncccn2)cc1 | 4.736
66 | Cc1ccc(C(=O)N2CCCC(N(C)C(=O)OC(C)(C)C)C2)o1 (stereo not drawn) | 9.731

Row | Structure (SMILES) | Percent Effect [%]
67 | COc1ccc(CNC(C)c2cccc(Cl)c2)c(OC)c1OC (stereo not drawn) | 0.8374
68 | NC(=O)C(NCc1ccc(Cl)s1)c1ccccc1 (stereo not drawn) | -5.898
69 | CCN1CCN(Cc2nc(Cc3ccccc3)n[nH]2)CC1 | 2.697
70 | CN(C)C(=O)C1CN(Cc2nccs2)CCN(S(C)(=O)=O)C1 (stereo not drawn) | 115
71 | Cc1ccc(C(=O)N2CC(=O)N(Cc3ccco3)CC(O)C2)cc1 (stereo not drawn) | 118.6
72 | Cc1nc(CN(C)C(=O)c2ccc(Cn3cnnn3)cc2)cs1 | -19.39
73 | O=C1OCCN1CCSc1nnnn1CC(F)(F)F | -1.95
74 | CN(C)CC(=O)N1CCOCC(Cc2ccccn2)C1 (stereo not drawn) | 100.7
75 | CCc1nnc(C(C)N2CCC(NC(=O)C3CCCCC3)CC2)o1 (stereo not drawn) | 111.1
76 | CNS(=O)(=O)CC(=O)N(Cc1c(F)cccc1F)C1CCCC1 | -5.167
77 | Nc1nc2nc(C3CCCN(C(=O)c4cscn4)C3)ccc2s1 (stereo not drawn) | -1.798
78 | O=C(c1cccc(F)c1F)N1CCn2c(nnc2C(F)(F)F)C1 | -8.426
79 | CCCN(Cc1ccccc1C)C(CC)CO (stereo not drawn) | 3.002
80 | CCC(CNC(=O)c1ccccn1)N1CCc2ccccc2C1 (stereo not drawn) | 2.728
81 | NC(=O)Nc1cccc(C(=O)N(Cc2ccc(F)cc2)C2CC2)c1 | -11.54
82 | COc1cc(C(=O)N2CCCC(n3cncn3)C2)ccc1C (stereo not drawn) | 123.7
83 | CCCc1nnc(N2CCN(Cc3ccccc3OC)CC2)o1 | 96.58
84 | COc1ccc(NC(=O)C(C)n2cncn2)cn1 (stereo not drawn) | 104.1
85 | CC(C)N1CC[C@H](c2nc3ccc(C(F)(F)F)cc3[nH]2)C1 | -4.029
86 | Cc1nnc2n1CCN(C(=O)c1cnc(C3CC3)s1)C2 | 2.098
87 | CC(C)(C)C(=O)NCCC(=O)Nc1cc(C#N)cn1C(C)(C)C | -12.46
88 | CCOCC1CN(C(=O)c2ccco2)Cc2nn(C)cc21 (stereo not drawn) | 6.633

Row | Structure (SMILES) | Percent Effect [%]
89 | Cc1ccc2cc(C(=O)N3CCS(=O)(=O)CC3)[nH]c2c1 | -4.814
90 | CCC[C@H]1CN(c2nccc(OC)n2)C[C@@H]1NC(=O)C1CCOCC1 | -2.049
91 | CCc1nnc(CSc2ccccn2)o1 | -8.933
92 | COc1cc(C(=O)NCCCc2ccccc2)on1 | -0.8212
93 | COc1cccc(CC(=O)N2CC[C@@H](OC)[C@@H]2Cc2cccnc2)c1.O=C(O)C(F)(F)F | 137.5
94 | COc1ccc(C(=O)NS(C)(=O)=O)cc1-c1ccccc1 | -13.07
95 | CCCc1noc(CCC(=O)N2CCCC(c3ccn[nH]3)C2)n1 (stereo not drawn) | -9.271
96 | Cc1ccc(C#N)c(N2CCC3(CCCN(C4CCOCC4)C3=O)C2)n1 (stereo not drawn) | 93.97
97 | CC(=O)N1N=C(Cc2ccccc2)OC1C(=O)NCC(C)C (stereo not drawn) | 119.9
98 | Cc1noc(C)c1C(=O)NCC(c1ccsc1)N(C)C (stereo not drawn) | 115.3
99 | CCc1cc(O)nc(C2CCCN2C(=O)c2cccnc2)n1 (stereo not drawn) | -9.162
100 | CCCc1nc(CN2CCOC(CNc3cccnn3)C2)cs1 (stereo not drawn) | 6.887
101 | CC(C)CN1C(=O)C2(CCN(CC3CCOCC3)C2)c2ccccc21.O=C(O)C(F)(F)F (stereo not drawn) | 3.565
102 | Cc1occc1-c1nc(-c2cccc(CN3CCOCC3)c2)no1 | 0.4297
103 | Cn1c(C(=O)NCC2(N)CCCC2)cc2ccccc21 | 105.3
104 | NC(=O)N1CCCC(C(=O)NCCOc2ccc3c(c2)OCO3)C1 (stereo not drawn) | 6.711
105 | CC1CN(C)c2ccccc2CN1C(=O)c1cscn1 (stereo not drawn) | -10.99
106 | CCC(CN1CCCCC1)NC(=O)C1(c2ccc(F)cc2)CC1.O=C(O)CC(O)(CC(=O)O)C(=O)O (stereo not drawn) | 147.4
107 | Cc1ncc(CN2CCC3(CC2)CC(=O)N(C)C3)cn1 | -13.29
108 | Cc1nn(C)c(N(C)C)c1CNCc1nnc2n1CCCCC2.Cl | 5.74
